mHTT CaM bind – disrupts binding of mutant huntingtin to calmodulin; P42858; AlphaScreen His-mHTT/GST-CaM binding, luminescence; inhibition, % at 15 µM; 190,000 tested, 3.6% active;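 further: 0% = both proteins with DMSO and 100% = one protein alone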
Target sequence (P42858 whole entry, looked up, stated change not applied): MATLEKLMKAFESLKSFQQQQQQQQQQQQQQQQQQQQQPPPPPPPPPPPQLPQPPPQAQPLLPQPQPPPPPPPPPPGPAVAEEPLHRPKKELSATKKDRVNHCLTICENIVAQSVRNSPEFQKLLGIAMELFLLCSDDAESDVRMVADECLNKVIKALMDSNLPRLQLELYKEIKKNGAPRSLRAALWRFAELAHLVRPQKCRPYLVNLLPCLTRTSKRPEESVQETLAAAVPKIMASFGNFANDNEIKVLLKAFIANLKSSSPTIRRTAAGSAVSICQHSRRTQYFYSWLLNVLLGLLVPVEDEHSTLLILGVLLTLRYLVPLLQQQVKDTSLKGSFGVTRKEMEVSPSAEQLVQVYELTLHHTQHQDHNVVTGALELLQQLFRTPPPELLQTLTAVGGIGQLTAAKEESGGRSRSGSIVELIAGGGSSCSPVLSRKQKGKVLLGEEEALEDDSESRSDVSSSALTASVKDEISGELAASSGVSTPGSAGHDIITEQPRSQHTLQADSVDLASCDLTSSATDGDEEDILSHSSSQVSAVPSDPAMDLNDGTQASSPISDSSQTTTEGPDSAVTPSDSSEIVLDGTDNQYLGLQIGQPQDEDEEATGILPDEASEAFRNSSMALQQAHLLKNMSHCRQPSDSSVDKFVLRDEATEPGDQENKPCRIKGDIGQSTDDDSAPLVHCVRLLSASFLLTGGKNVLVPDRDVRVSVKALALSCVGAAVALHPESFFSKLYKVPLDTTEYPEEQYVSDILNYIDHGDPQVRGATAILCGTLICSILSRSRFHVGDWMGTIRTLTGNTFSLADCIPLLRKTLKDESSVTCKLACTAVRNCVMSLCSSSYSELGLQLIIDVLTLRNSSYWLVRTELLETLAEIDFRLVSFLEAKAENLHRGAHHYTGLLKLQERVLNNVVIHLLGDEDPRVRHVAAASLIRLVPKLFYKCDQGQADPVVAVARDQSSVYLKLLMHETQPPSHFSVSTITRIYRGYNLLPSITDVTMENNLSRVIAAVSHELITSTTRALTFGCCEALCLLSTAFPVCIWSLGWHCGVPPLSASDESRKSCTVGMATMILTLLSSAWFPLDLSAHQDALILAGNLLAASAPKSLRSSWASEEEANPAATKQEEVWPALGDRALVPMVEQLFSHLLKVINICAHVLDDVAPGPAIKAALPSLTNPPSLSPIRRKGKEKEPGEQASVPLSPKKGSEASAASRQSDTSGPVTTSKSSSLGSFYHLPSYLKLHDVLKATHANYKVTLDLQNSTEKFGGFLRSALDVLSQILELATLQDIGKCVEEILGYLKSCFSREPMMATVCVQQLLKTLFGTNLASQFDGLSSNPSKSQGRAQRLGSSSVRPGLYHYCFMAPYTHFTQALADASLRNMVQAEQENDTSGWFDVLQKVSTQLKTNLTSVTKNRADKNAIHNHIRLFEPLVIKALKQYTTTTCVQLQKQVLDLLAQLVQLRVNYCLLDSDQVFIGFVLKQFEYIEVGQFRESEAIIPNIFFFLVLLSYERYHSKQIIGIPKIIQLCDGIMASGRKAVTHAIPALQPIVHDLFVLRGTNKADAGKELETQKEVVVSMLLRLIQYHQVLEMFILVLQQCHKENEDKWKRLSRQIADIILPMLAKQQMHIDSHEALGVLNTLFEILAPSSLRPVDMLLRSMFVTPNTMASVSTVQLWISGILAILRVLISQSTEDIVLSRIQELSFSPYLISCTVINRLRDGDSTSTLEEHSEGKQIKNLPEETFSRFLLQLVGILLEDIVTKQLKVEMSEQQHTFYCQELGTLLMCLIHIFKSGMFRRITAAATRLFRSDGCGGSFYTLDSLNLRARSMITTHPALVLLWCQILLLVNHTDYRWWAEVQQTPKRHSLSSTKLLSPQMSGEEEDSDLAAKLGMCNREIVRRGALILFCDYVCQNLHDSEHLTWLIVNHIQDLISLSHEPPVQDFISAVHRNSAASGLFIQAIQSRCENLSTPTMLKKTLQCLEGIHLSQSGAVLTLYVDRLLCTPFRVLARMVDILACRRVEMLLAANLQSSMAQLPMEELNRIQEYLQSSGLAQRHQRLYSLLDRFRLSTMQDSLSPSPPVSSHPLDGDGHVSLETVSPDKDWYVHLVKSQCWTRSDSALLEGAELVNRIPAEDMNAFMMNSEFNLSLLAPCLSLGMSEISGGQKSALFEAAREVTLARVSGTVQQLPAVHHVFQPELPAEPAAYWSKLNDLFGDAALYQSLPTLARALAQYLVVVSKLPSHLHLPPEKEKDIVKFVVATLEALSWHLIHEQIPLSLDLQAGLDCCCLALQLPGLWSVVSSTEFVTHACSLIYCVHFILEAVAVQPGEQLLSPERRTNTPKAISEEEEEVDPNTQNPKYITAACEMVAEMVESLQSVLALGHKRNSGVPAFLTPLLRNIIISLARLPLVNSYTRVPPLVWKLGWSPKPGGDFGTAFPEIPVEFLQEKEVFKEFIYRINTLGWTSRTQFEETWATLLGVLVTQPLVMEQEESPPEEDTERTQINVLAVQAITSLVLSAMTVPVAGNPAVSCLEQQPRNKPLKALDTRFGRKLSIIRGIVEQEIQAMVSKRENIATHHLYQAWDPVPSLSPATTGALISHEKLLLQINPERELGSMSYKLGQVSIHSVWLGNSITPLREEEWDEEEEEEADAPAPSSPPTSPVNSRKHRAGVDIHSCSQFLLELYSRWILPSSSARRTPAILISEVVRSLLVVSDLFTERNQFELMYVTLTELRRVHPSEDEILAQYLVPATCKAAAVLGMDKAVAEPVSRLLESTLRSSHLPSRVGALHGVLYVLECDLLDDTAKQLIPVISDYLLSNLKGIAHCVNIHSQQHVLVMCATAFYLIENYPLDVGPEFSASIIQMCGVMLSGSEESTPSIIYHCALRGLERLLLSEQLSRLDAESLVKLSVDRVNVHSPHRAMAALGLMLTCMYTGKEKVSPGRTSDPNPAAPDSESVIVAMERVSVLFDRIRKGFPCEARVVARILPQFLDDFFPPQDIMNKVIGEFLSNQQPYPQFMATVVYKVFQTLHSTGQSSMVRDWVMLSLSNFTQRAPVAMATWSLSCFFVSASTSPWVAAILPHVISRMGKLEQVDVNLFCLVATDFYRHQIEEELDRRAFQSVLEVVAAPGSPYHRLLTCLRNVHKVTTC
Pf apPOL block – Pf-apPOL DNA polymerase inhibition; AID 1794808; 210,000 tested, 0.25% active; Recombinant Pf-apPOL, molecular beacon fluorescence, 1.5 h; inhibition, % at 10 µM
Starred values were filed as active, the others as inactive; · = not tested or not shown. Rows were chosen to be rich in hits. Some 3.6% of all compounds tested hit in one or more screens of this group. No stated cut-off is given here; in the data, active means inhibition above about 50%; inactive means the rest.

SMILES | mHTT CaM bind | Pf apPOL block
Cc1ccc(CC(=O)N2CCc3c(c(C(=O)NCc4ccc(F)cc4)nn3C)C2)cc1 | 69* | -9
CCS(=O)(=O)CCSc1nc(C)cc(C)n1 | 17 | 51*
O=C(Cn1cnc2scc(-c3ccccc3)c2c1=O)Nc1ccccn1 | 21 | -16
Cc1ccc(-c2n[nH]c3c2CN(C(=O)c2cccnc2)CC3)cc1 | -2 | -12
CCN1CCN(c2ncc3c(n2)CCN(Cc2ccc(Cl)c(F)c2)C3)CC1 | 63* | 1
CN(CCCNC(=O)C1(n2cccc2)CCCCC1)Cc1ccccc1 | 27 | -16
COc1ccc(Br)cc1C1Nc2ccc(F)cc2C2C=CCC21 (stereo not drawn) | 73* | -2
Cc1ccccc1C(=O)N1CCc2c(c(C(=O)NCc3ccccc3)nn2C)C1 | 11 | -16
Cc1noc(C2(NC(=O)C3CC3)CCCCC2)n1 | -11 | -3
O=[N+]([O-])c1c(Cl)cc(O)c2c1C1C=CCC1C(c1ccccc1)N2 (stereo not drawn) | 75* | 3
COc1ccc(OC)c(C=C2Oc3cc(OCC(C)=O)ccc3C2=O)c1 | -2 | -8
Cc1scc2nc(C(=O)NC3CCCC3)nc(N(C)C)c12 | 22 | 0
COC(=O)c1ccc(Oc2c(C)oc3c4c(ccc3c2=O)OCN(Cc2cccnc2)C4)cc1 | 0 | 0
CC(C)(C)C(=O)Nc1ccc(N2CCCN(Cc3ccc(F)cc3)CC2)nc1 | 2 | -8
CC(C)(C)C1CCc2onc(C(=O)Nc3ccc(F)cc3F)c2C1 (stereo not drawn) | -4 | -8
O=C1c2c(O)cc(O)cc2OC(c2ccc(O)c(O)c2)C1O (stereo not drawn) | · | 0
COCCN=C1Nc2ncccc2NC12CCN(C(=O)Cc1ccccc1F)CC2 | 5 | -4
CCN1CCN(c2cc(-c3nc(-c4ccccc4)no3)c3ccccc3n2)CC1 | 66* | -3
Cc1cccc(-c2nnc(Cc3nc(C(C)(C)C)no3)o2)c1 | -6 | 2
CCC(=O)NC(c1ccc(Cl)cc1)c1cc(Cl)c2cccnc2c1O (stereo not drawn) | 41 | 7
O=C(Nc1ccc2c(c1)OCO2)c1ccccc1Cl | -5 | -6
CN(C)CCNC(=O)C1CCN(c2nc3ccc(-c4ccncc4)nc3s2)CC1 | -2 | -6
CSc1ccc(C2Nc3ccccc3NC3=C2C(=O)CC(c2ccccc2)C3)cc1 (stereo not drawn) | 49 | -10
CCOC(=O)N1CCN(c2nc(-c3ccc(C)cc3)nc3ccccc23)CC1 | -8 | 2
O=C(C1CCN(Cc2cccc(OCc3ccccc3)c2)CC1)N1CCOCC1 | 1 | -4
SMILES | mHTT CaM bind | Pf apPOL block
O=C(Cc1cccc(F)c1)N1CCc2[nH]cnc2C1c1ccccn1 (stereo not drawn) | 70* | -8
Oc1ccc(C2Oc3ccccc3C3CC(c4cccs4)=NN32)cc1O (stereo not drawn) | 29 | -1
CCOc1ccc(-c2[nH]nc3c2C(c2ccncc2)C(C#N)=C(N)O3)cc1OC (stereo not drawn) | -4 | 0
O=C(NCc1ccccc1Br)c1cn2ccccc2n1 | -4 | -2
CCOc1cccc(C2Oc3ccccc3C3CC(c4cccs4)=NN32)c1O (stereo not drawn) | 50* | -4
COc1cccc2cc(-c3csc(Nc4ccc(F)cc4)n3)c(=O)oc12 | 1 | 15
CC(C)C1C(=O)N(Cc2cn(CC3CCCCC3)nn2)CCS(=O)(=O)N1Cc1ccc(-c2cccc(CO)c2)cc1 (stereo not drawn) | 55* | -9
CCc1ccc(/C=C2\C(=O)Nc3ccc(Br)cc32)cc1 | 74* | -4
O=S(=O)(c1ccc2c(c1)CCC2)N1CCCC1c1nc(-c2cccc(Cl)c2)no1 (stereo not drawn) | -3 | 2
CCN1CCN(Cc2c(O)ccc3c2OC(=CC=Cc2ccccc2)C3=O)CC1 | 40 | -6
O=[N+]([O-])c1cnc(Nc2ccccc2Cl)c([N+](=O)[O-])c1 | 12 | -3
CC(C)(C)NC(=O)NCCC1CCCCN1S(=O)(=O)c1ccccc1 (stereo not drawn) | -14 | 0
CC(C)c1c(C2CCN(C(=O)NCc3ccco3)CC2)noc1N | 17 | -4
O=C1CCC[C@@H]2C[C@@]3(C[C@@H]4CCN1[C@H]24)Nc1cc(Cl)ccc1NC3=NCc1ccccc1 | 62* | -3
O=C(Cc1c[nH]c2ncccc12)NCc1ccc(C(F)(F)F)cc1 | -10 | 86*
COc1ccc(S(=O)(=O)CC(=O)Nc2nnc(-c3cc(C)oc3C)o2)cc1 | 57* | 7
Fc1ccc(NCc2ccc3c(c2)OCO3)cc1F | -3 | 2
C=CCOc1ccccc1CNc1cc(OC)ccc1OC | 67* | 12
CC(=O)N(Cc1ccccc1)C(c1ccccc1)c1ccccc1 | 2 | 0
O=C(Nc1nnc2ccccn12)c1cccc(F)c1 | 56* | -11
O=C(Nc1c2c(nn1-c1ccc([N+](=O)[O-])cc1)CSC2)c1ccccc1Cl | 7 | -4
CC1CCN(Cc2csc(N3CCN(C(=O)c4ccc(F)cc4F)CC3)n2)CC1 | 3 | -2
O=C1S/C(=C\c2cccc(Br)c2)C(=O)N1CN1CCOCC1 | 25 | -2
CC(=O)NC(c1cccc([N+](=O)[O-])c1)c1ccc2cccnc2c1O (stereo not drawn) | 100* | 1
